Data on 40 molecules can be found in PubChem BioAssay (Tox21).

Each structure is given as a SMILES string. Values without a mark were called inactive. The source made the active and inactive calls. Calls follow the shape of the dose curve; as a rule, active = well fitted curve in the direction sought with a large enough effect in the repeat runs; inconclusive = weak or mixed curves; inactive = flat fitted curve, though single readings scatter.
% is scaled to controls: 0 for no effect and ±100 for the full control effect.

A short description of this experiment: qHTS assay to test for compound auto fluorescence at 535 nm (green) in HEK293 cell free culture (AID 720682). The settings on record: cell-free medium, green autofluorescence 485/535 nm, stronger effect = higher value; series mostly up to 91.3 µM; activity change: at the top concentration. An excerpt: U.S. Tox21 Program National Center for Advancing Translational Sciences [NCATS] NIH Chemical Genomics Center [NCGC] U.S. Environmental Protection Agency [EPA] National Institutes of Environmental Health Sciences [NIEHS] National Toxicology Program [NTP] U.S. Food and Drug Administration [FDA] Tox21 Assay Overview: Compound auto fluorescence often interferes with screening of the compound library against various biological targets and signaling pathways. Some of these compounds may have fluorophoric properties. Such properties may interfere with the assay outputs resulting in false positives and/or negatives. To decrease such complications and ensure the compound activities are relevant in terms of biological response, the Tox21 10K compound library was screened for auto fluorescence. From the fluorophores used as reporter signals in our screening assays, the auto fluorescence equivalencies of compounds against three fluorophores have been evaluated: Triamterene, Fluorescein and Rose Bengal sodium for blue, green and red fluorescence, respectively. The fluorescence intensities were measured using Excitation/Emission wavelengths at 405/460nm, 485/535nm and 540/590nm for blue, green and red labels, respectively. This assay includes the green fluorescence data.
Tox21 Assay Protocol Summary: 5 uL of culture medium (DMEM containing 10% FBS) per well was dispensed into black wall/clear bottom 1536-well plates using a Multidrop Combi Dispenser (ThermoFisher Scientific, Waltham, MA). After 23 nL compound or DMSO vehicle was transferred into assay plate by a pintool work station (Kalypsys, San Diego, CA), fluorescence intensities in the assay plates were measured by an Envision (PerkinElmer, Shelton, CT) plate reader using three labels for measuring blue, green and red fluorescence at […] 460, 535 and 590nm respectively.
In general terms: In qHTS, concentration-response curves come from the screen itself.
With `CCCCN(CCCC)CCCOC(=O)c1ccc(N)cc1`, the activity change is -0.0464% [at 18.6 µM].
The same measure, in the same setting: with `OC/C(Br)=C(\Br)CO` the figure was 0.0339%; with `O=C(O)c1ccc(CO)o1`, 0.0108% [at 95.7 µM].
Same read-out and setting: then `CC(=O)Nc1ccc(N)cc1`, with 0.0074% [at 95.7 µM].
The same measure, in the same setting: with `CC[C@H](NC(=O)c1cc(F)ccc1NS(=O)(=O)c1cccc2cccnc12)c1ccccc1` the figure was -0.0957%; with `C(=C\c1ccccc1)/CN1CCN(C(c2ccccc2)c2ccccc2)CC1`, -0.0228% [at 18.6 µM]; with `CC#N`, -0.0202%.
`CCCCC(=O)O[C@]1(C(=O)CO)[C@@H](C)C[C@H]2[C@@H]3CCC4=CC(=O)C=C[C@]4(C)[C@@]3(F)[C@@H](O)C[C@@]21C`: the “activity change” value is -0.0009%.
`CC(CCc1ccc2c(c1)OCO2)NN` (stereo not given): the “activity change” value was -0.0044% [at 46 µM].
Same read-out and setting: with `N#C[C@@H]1C[C@@H]2C[C@@H]2N1C(=O)[C@@H](N)C12CC3CC(CC(O)(C3)C1)C2` the figure was -0.0867% [at 46 µM]; with `C=CC(C)(C)CC(=O)OC`, -0.0935%; with `CCCCCCCCCCCCCCC[C@H](O)[C@@H](N)CO`, -0.0085% [at 46 µM].
On the same count and under the same terms, with `CC(C)C(OC(=O)c1ccccc1)C(C)(C)COC(=O)c1ccccc1` (stereo not given) the figure was -0.0351%.
For `CCCCC/C(=C\c1ccccc1)CO`, the “activity change” value was 0.0648% [at 95.7 µM].
The same measure, in the same setting: with `CC[C@@H]([C@H](C)O)n1ncn(-c2ccc(N3CCN(c4ccc(OC[C@@H]5CO[C@@](Cn6cncn6)(c6ccc(F)cc6F)C5)cc4)CC3)cc2)c1=O` the figure was 0.0298% [at 46 µM]; with `CC(C)(C)C(=O)C(Oc1ccc(Cl)cc1)n1ccnc1` (stereo not given), 0.33% [at 46 µM].
Turning to `Cc1ccccc1N1C(=O)c2cc(S(N)(=O)=O)c(Cl)cc2NC1C` (stereo not given), the outcome was inactive.
`CSc1ccc(Oc2ccc(S(N)(=O)=O)cc2CN(C)C)cc1C`: the “activity change” value is 0.143%.
The same measure, in the same setting: then `O=C(C(=O)c1ccccc1)c1ccccc1`, with -0.0522%.
Consider `Cc1oncc1C(=O)Nc1ccc(C(F)(F)F)cc1`, for which the molecule was called inactive.
Consider `Cc1ccc(S(=O)(=O)NC2CCCCC2)cc1`, for which the “activity change” value is 0.108%.
On the same count and under the same terms, with `OCCSc1ccccc1` the figure was 0.101%; with `NC(=O)N(O)[C@@H]1COc2cc(OCc3ccccc3)ccc21`, 0.0267%.
Take `Nc1nccs1`: the call was inactive.
`CCn1cc(C(=O)O)c(=O)c2cc(F)c(N3CCNCC3)nc21`: the activity change is 0.0215% [at 18.6 µM].
On the same count and under the same terms, with `O=C(CS)OCCOC(=O)CS` the figure was 0.124%.
With `O=C(O)Cc1ccc(-c2ccccc2)cc1`, the activity change is -0.0541% [at 18.6 µM].
On the same count and under the same terms, with `CC1(C)O[C@@H]2C[C@H]3[C@@H]4CCC5=CC(=O)C=C[C@]5(C)[C@H]4[C@@H](O)C[C@]3(C)[C@]2(C(=O)CO)O1` the figure was -0.0353% [at 46 µM]; with `CC(C)C(=O)O`, 0.0406%.
Take `CCc1nn(CCCN2CCN(c3cccc(Cl)c3)CC2)c(=O)n1CCOc1ccccc1`: the molecule was classed as inactive.
As for `CC(C)OCC1CO1` (stereo not given), the “activity change” value was -0.104%.
On the same count and under the same terms, then `Cc1cc2nc3ccc(=[N+](C)C)cc-3sc2cc1N`, with 0.0402% [at 46 µM].
For the molecule `CCCCCCCCCCCC(=O)[O][Sn]([CH2]CCC)([CH2]CCC)[O]C(=O)CCCCCCCCCCC`, the “activity change” value was -0.0205% [at 46 µM].
On the same count and under the same terms, with `Cc1ccc(S)cc1` the figure was 0.0678%.
With `CC(=N\O)/C(C)=N/O`, the “activity change” value was 0.168%.
On to `O=C(/C=C/c1ccccc1)OCCCc1ccccc1`, for which the “activity change” value was 0.123%.
In the case of `CCCCCCCCCCCC[N+](C)(C)CCCS(=O)(=O)[O-]`, the “activity change” value is 0.0235% [at 95.7 µM].
On the same count and under the same terms, with `CCOc1cc(N)c(Cl)cc1C(=O)NCC1CN(Cc2ccc(F)cc2)CCO1` (stereo not given) the figure was -0.0163% [at 46 µM]; with `c1cnc2c(n1)CCCC2`, -0.0064%; with `CC(N)CN` (stereo not given), -0.0759% [at 95.7 µM].
